Measured values from PMC11006913.

How the values were obtained:
Assay in all cases: PBM; 200 nM protein, PBS
Details in all cases: dsDNA, one strand shown
HOXD13 [1] = target: HOXD13 (Homo sapiens, UniProt P35453 263-343, T313R)
HOXD13 [2] = target: HOXD13 (Homo sapiens, UniProt P35453 263-343)
HOXD13 [3] = target: HOXD13 (Homo sapiens, UniProt P35453 263-343, T313A)
HOXC10 = HOXC10 (Homo sapiens, UniProt Q9NYD6 254-340, K271E)
Sequence of HOXC10 (Q9NYD6 254-340 K271E): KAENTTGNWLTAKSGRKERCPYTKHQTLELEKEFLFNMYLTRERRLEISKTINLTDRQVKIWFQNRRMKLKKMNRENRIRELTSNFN

Sequence of HOXD13 (Homo sapiens, UniProt P35453 263-343, T313R) (P35453 263-343 T313R): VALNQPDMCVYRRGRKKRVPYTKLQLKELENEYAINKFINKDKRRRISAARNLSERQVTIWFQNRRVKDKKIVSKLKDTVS
Sequence of HOXD13 (Homo sapiens, UniProt P35453 263-343) (P35453 263-343): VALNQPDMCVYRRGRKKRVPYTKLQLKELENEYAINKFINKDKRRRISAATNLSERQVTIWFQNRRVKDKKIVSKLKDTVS
Sequence of HOXD13 (Homo sapiens, UniProt P35453 263-343, T313A) (P35453 263-343 T313A): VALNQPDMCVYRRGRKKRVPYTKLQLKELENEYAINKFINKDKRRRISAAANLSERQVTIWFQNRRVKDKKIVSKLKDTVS

Row | Sequence | binding signal (HOXD13 [1]) | binding signal (HOXD13 [2]) | binding signal (HOXD13 [3]) | binding signal (HOXC10)
1 | CGCCCCCA | 9.33 upbm affinity estimate (log intensity, higher = more binding, comparable within an allelic series) | 9.3 upbm affinity estimate (log intensity, higher = more binding, comparable within an allelic series) | 9.5 upbm affinity estimate (log intensity, higher = more binding, comparable within an allelic series) | 
2 | GCTGCGCA | 9.55 upbm affinity estimate (log intensity, higher = more binding, comparable within an allelic series) | 9.53 upbm affinity estimate (log intensity, higher = more binding, comparable within an allelic series) | 9.77 upbm affinity estimate (log intensity, higher = more binding, comparable within an allelic series) | 
3 | CCCCTCGC | 9.62 upbm affinity estimate (log intensity, higher = more binding, comparable within an allelic series) | 9.63 upbm affinity estimate (log intensity, higher = more binding, comparable within an allelic series) | 9.67 upbm affinity estimate (log intensity, higher = more binding, comparable within an allelic series) | 
4 | TCTCGTAA | 10.5 upbm affinity estimate (log intensity, higher = more binding, comparable within an allelic series) | 11.8 upbm affinity estimate (log intensity, higher = more binding, comparable within an allelic series) | 11.6 upbm affinity estimate (log intensity, higher = more binding, comparable within an allelic series) | 
5 | ATATAAAC | 10.8 upbm affinity estimate (log intensity, higher = more binding, comparable within an allelic series) | 11.8 upbm affinity estimate (log intensity, higher = more binding, comparable within an allelic series) | 11.5 upbm affinity estimate (log intensity, higher = more binding, comparable within an allelic series) | 
6 | CTGGCCCC | 9.44 upbm affinity estimate (log intensity, higher = more binding, comparable within an allelic series) | 9.38 upbm affinity estimate (log intensity, higher = more binding, comparable within an allelic series) | 9.45 upbm affinity estimate (log intensity, higher = more binding, comparable within an allelic series) | 
7 | TCCATAAA | 10.7 upbm affinity estimate (log intensity, higher = more binding, comparable within an allelic series) | 11.9 upbm affinity estimate (log intensity, higher = more binding, comparable within an allelic series) | 11.7 upbm affinity estimate (log intensity, higher = more binding, comparable within an allelic series) | 11.4 upbm affinity estimate (log intensity, higher = more binding, comparable within an allelic series)
8 | AGCCGGCC | 9.49 upbm affinity estimate (log intensity, higher = more binding, comparable within an allelic series) | 9.41 upbm affinity estimate (log intensity, higher = more binding, comparable within an allelic series) | 9.49 upbm affinity estimate (log intensity, higher = more binding, comparable within an allelic series) | 
9 | GCAAGACC | 9.62 upbm affinity estimate (log intensity, higher = more binding, comparable within an allelic series) | 9.57 upbm affinity estimate (log intensity, higher = more binding, comparable within an allelic series) | 9.69 upbm affinity estimate (log intensity, higher = more binding, comparable within an allelic series) | 
10 | GGCCCACC | 9.47 upbm affinity estimate (log intensity, higher = more binding, comparable within an allelic series) | 9.38 upbm affinity estimate (log intensity, higher = more binding, comparable within an allelic series) | 9.5 upbm affinity estimate (log intensity, higher = more binding, comparable within an allelic series) | 
11 | GGCCCGAA | 9.5 upbm affinity estimate (log intensity, higher = more binding, comparable within an allelic series) | 9.42 upbm affinity estimate (log intensity, higher = more binding, comparable within an allelic series) | 9.59 upbm affinity estimate (log intensity, higher = more binding, comparable within an allelic series) | 
12 | CAATAATC | 10.2 upbm affinity estimate (log intensity, higher = more binding, comparable within an allelic series) | 11.2 upbm affinity estimate (log intensity, higher = more binding, comparable within an allelic series) | 11.1 upbm affinity estimate (log intensity, higher = more binding, comparable within an allelic series) | 
13 | CGTGCCCC | 9.51 upbm affinity estimate (log intensity, higher = more binding, comparable within an allelic series) | 9.62 upbm affinity estimate (log intensity, higher = more binding, comparable within an allelic series) | 9.71 upbm affinity estimate (log intensity, higher = more binding, comparable within an allelic series) | 
14 | CCTCATAA | 10.6 upbm affinity estimate (log intensity, higher = more binding, comparable within an allelic series) | 11.8 upbm affinity estimate (log intensity, higher = more binding, comparable within an allelic series) | 11.6 upbm affinity estimate (log intensity, higher = more binding, comparable within an allelic series) | 
15 | CATGTATA | 10.3 upbm affinity estimate (log intensity, higher = more binding, comparable within an allelic series) | 10.8 upbm affinity estimate (log intensity, higher = more binding, comparable within an allelic series) | 11 upbm affinity estimate (log intensity, higher = more binding, comparable within an allelic series) | 
16 | CGAAGGCG | 9.52 upbm affinity estimate (log intensity, higher = more binding, comparable within an allelic series) | 9.45 upbm affinity estimate (log intensity, higher = more binding, comparable within an allelic series) | 9.53 upbm affinity estimate (log intensity, higher = more binding, comparable within an allelic series) | 
17 | CTTGTAAA | 10.9 upbm affinity estimate (log intensity, higher = more binding, comparable within an allelic series) | 12.3 upbm affinity estimate (log intensity, higher = more binding, comparable within an allelic series) | 11.9 upbm affinity estimate (log intensity, higher = more binding, comparable within an allelic series) | 
18 | CCAGTCCG | 9.56 upbm affinity estimate (log intensity, higher = more binding, comparable within an allelic series) | 9.53 upbm affinity estimate (log intensity, higher = more binding, comparable within an allelic series) | 9.68 upbm affinity estimate (log intensity, higher = more binding, comparable within an allelic series) | 
19 | CCGGCCGC | 9.39 upbm affinity estimate (log intensity, higher = more binding, comparable within an allelic series) | 9.4 upbm affinity estimate (log intensity, higher = more binding, comparable within an allelic series) | 9.32 upbm affinity estimate (log intensity, higher = more binding, comparable within an allelic series) | 
20 | CGCCCGCG | 9.5 upbm affinity estimate (log intensity, higher = more binding, comparable within an allelic series) | 9.42 upbm affinity estimate (log intensity, higher = more binding, comparable within an allelic series) | 9.59 upbm affinity estimate (log intensity, higher = more binding, comparable within an allelic series) | 
21 | CTAGTAAA | 10.8 upbm affinity estimate (log intensity, higher = more binding, comparable within an allelic series) | 11.9 upbm affinity estimate (log intensity, higher = more binding, comparable within an allelic series) | 11.8 upbm affinity estimate (log intensity, higher = more binding, comparable within an allelic series) | 
22 | CATATAAA | 10.9 upbm affinity estimate (log intensity, higher = more binding, comparable within an allelic series) | 12.1 upbm affinity estimate (log intensity, higher = more binding, comparable within an allelic series) | 11.9 upbm affinity estimate (log intensity, higher = more binding, comparable within an allelic series) | 
23 | CCTATAAA | 11.1 upbm affinity estimate (log intensity, higher = more binding, comparable within an allelic series) | 12.3 upbm affinity estimate (log intensity, higher = more binding, comparable within an allelic series) | 12.1 upbm affinity estimate (log intensity, higher = more binding, comparable within an allelic series) | 
24 | CACCGGTG | 9.69 upbm affinity estimate (log intensity, higher = more binding, comparable within an allelic series) | 9.58 upbm affinity estimate (log intensity, higher = more binding, comparable within an allelic series) | 9.72 upbm affinity estimate (log intensity, higher = more binding, comparable within an allelic series) | 
